Source: a collection of fitness landscapes (doi:10.1016/j.celrep.2020.107928)
Whole data set: some 81,000 sequences, median “one-hybrid fitness for binding NBS DNA” near -0.1, cut for the highest 2% near 0.36. For the sample, the highest values were picked, then their nearest neighbours and some sequences at random.

B1: Caulobacter ParB omega fusion; a variant is named by its letters at X, in order, B8GW30 (parent)
chain: MESVVVGEPGMSEGRRGLGRGLSALLGEVDAAPAQAPGEQLGGSREAPIEILQRNPDQPRRTFREEDLEDLSNSIREKGVLQPILVRPSPDTAGEYQIVAGERAWRAAQRAGLKTVPIMVRELDDLAVLEIGIIENVQRADLNVLEEALSYKVLMEKFERTQENIAQTIGKSXSHVANXMRLLXLPDEVQSYLVSGELTAXHARAIAAAADPVALAKQIIEGGLSVRETEALARKAPNLSAGKSKGGRPPRVKDTDTQALESDLSSVLGLDVSIDHRGSTGTLTITYATLEQLDDLCNRLTRGI

Variants of: B1
Test: one-hybrid fitness for binding NBS DNA (the Noc-binding site; scaled: cognate 1, non-cognate 0); higher = stronger binding
Settings: with NBS DNA site
Procedure, shortened: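 Fitness is the rescaled log change in variant-to-wild-type read ratio, measured by Illumina sequencing of plasmids before and after bacterial one-hybrid selection. The scale puts cognate at 1 and non-cognate at 0. Selection of Caulobacter ParB libraries, four specificity codons randomised, took place in E. coli USO with a HIS3 reporter, site 19 bp from the promoter, over 48 hours at 37°C on M9-minus-histidine with 0.1 mM IPTG and 5 mM 3-AT.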

Variant	one-hybrid fitness for binding NBS DNA
TTRD	≤ 0.2
YFPL	≤ 0.2
PYKL	≤ 0.2
RHSP	≤ 0.2
RKSS	0.544
RHSS	0.438
RFSS	0.231
RLSN	≤ 0.2
RCSS	0.522
RKSP	≤ 0.2
RHSN	≤ 0.2
RKSN	≤ 0.2
RLSD	≤ 0.2
RPSS	≤ 0.2
RLSS	0.411
TAMR	≤ 0.2
PIWS	≤ 0.2
TISQ	≤ 0.2
GDNM	≤ 0.2
KDTE	≤ 0.2
EWSR	≤ 0.2
APCT	≤ 0.2
RSSD	≤ 0.2
RASN	≤ 0.2
RASH	≤ 0.2
RSSS	0.437

Variant	one-hybrid fitness for binding NBS DNA
RMSD	≤ 0.2
RMSS	0.439
RMSH	≤ 0.2
RASS	0.421
RSSP	≤ 0.2
LPKA	≤ 0.2
QSPH	≤ 0.2
HLSL	≤ 0.2
NDNR	≤ 0.2
NAKL	≤ 0.2
QILN	≤ 0.2
TTWI	≤ 0.2
SQRH	≤ 0.2
QACS	0.272
QPCR	≤ 0.2
QKCM	≤ 0.2
QKCR	0.519
QACH	≤ 0.2
QMCY	0.212
QACR	0.447
QMCR	0.509
QCCR	0.599
QECR	≤ 0.2
QMCM	≤ 0.2
QKCD	≤ 0.2
SHHD	≤ 0.2

Variant	one-hybrid fitness for binding NBS DNA
AWRT	≤ 0.2
FPKF	≤ 0.2
NPPH	≤ 0.2
KTTD	≤ 0.2
EIVG	≤ 0.2
PQLT	≤ 0.2
LLMK	≤ 0.2
QHCS	0.279
QTCF	≤ 0.2
QHCR	0.473
QHCN	≤ 0.2
QTCG	≤ 0.2
QSCR	0.493
QTCR	0.679
QICS	0.216
QSCD	≤ 0.2
QSCN	≤ 0.2
QICR	0.377
QICG	≤ 0.2
SPDS	≤ 0.2
SFYS	≤ 0.2
PAKH	≤ 0.2
GLKV	≤ 0.2
DMTR	≤ 0.2
PHDI	≤ 0.2
QCYR	0.606

Variant	one-hybrid fitness for binding NBS DNA
QSYD	≤ 0.2
QSRR	1
QWYR	0.201
QGYR	≤ 0.2
QSYR	0.458
QGRR	0.33
QDRR	0.275
HTCT	≤ 0.2
HKQR	≤ 0.2
IERR	≤ 0.2
GCNT	≤ 0.2
VMRG	≤ 0.2
EMRQ	≤ 0.2
IITW	≤ 0.2
YLQI	≤ 0.2
KCMT	≤ 0.2
KRMR	0.51
KCMR	≤ 0.2
KRMN	≤ 0.2
KSMR	≤ 0.2
KRMT	0.539
KRMS	0.396
KRMD	≤ 0.2
DRMT	≤ 0.2
TALF	≤ 0.2
RIDT	≤ 0.2

Variant	one-hybrid fitness for binding NBS DNA
RSDT	≤ 0.2
RTNT	0.636
RSNT	0.503
RTDT	0.284
RADT	≤ 0.2
RANT	0.496
RTNN	≤ 0.2
RINT	0.554
RINP	≤ 0.2
RANP	≤ 0.2
RSNN	≤ 0.2
WWTD	≤ 0.2
LSRK	≤ 0.2
SSTW	≤ 0.2
ASEC	≤ 0.2
SYLM	≤ 0.2
SHDP	≤ 0.2
PPLD	≤ 0.2
IVCR	≤ 0.2
GYLC	≤ 0.2
RMNT	0.546
RCNT	0.589
RHND	≤ 0.2
RHNT	0.508
RMDT	0.226
RFNT	0.279

Variant	one-hybrid fitness for binding NBS DNA
RHDT	0.258
RMNH	0.26
RPNT	≤ 0.2
ADTR	≤ 0.2
WVAC	≤ 0.2
TAAM	≤ 0.2
SGRG	≤ 0.2
CNSI	≤ 0.2
HRTD	≤ 0.2
KSYC	≤ 0.2
QPRR	0.365
QERR	0.245
QPYR	≤ 0.2
QCRR	1.13
QIYR	0.348
QIPR	0.203
QWRR	0.355
QIRR	0.867
GWMI	≤ 0.2
TGPP	≤ 0.2
RGHW	≤ 0.2
KLGK	≤ 0.2
AATY	≤ 0.2
